PLCb3 inh – human PLC-beta3 inhibitors, primary screen, biochemical, fluorescence; hit rate 0.18% among 370,000; Purified PLC-beta3, fluorogenic substrate; 1-phosphatidylinositol 4,5-bisphosphate phosphodiesterase beta-3 (Homo sapiens), Q01970; inhibition, % at 12.2 µM; in the data active = inhibition above about 11%;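 also: 0% = median of compound wells on plate and 100% = full blocker control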
bovine MsrA act – bovine MsrA enzyme activators, primary screen, biochemical, absorbance, HTS | purified bovine MsrA, absorbance read-out | hit rate 0.3% among 360,000 | activation, % at 10.6 µM; in the data active = activation above about 7.5%;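 also: 0% = vehicle and 100% = reference activator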
PLC-gamma1 inh – PLC-gamma1 enzyme inhibitors, primary screen, biochemical, fluorescence, purified enzyme. hit rate 0.84% among 370,000. AID 720700, 2013. fluorogenic substrate. inhibition, % at 12.2 µM; in the data active = inhibition above about 9.5%
MsrA inh – bovine MsrA enzyme inhibitors, primary screen, biochemical, absorbance, HTS; Methionine sulfoxide reductase A (Bos taurus); purified bovine MsrA, absorbance read-out; AID 651718, 2012; hit rate 0.75% among 360,000; inhibition, % at 15.5 µM;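 also: 0% = vehicle wells with enzyme and 100% = reference inhibitor wells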
MsrA act confirm – bovine MsrA activators, retest, confirmation, biochemical, absorbance, HTS. activation, % at 10.6 µM. purified bovine MsrA, absorbance read-out. hit rate 12% among 1,000. AID 602270, 2012. shares compounds with bovine MsrA act; in the data active = activation above about 4%;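 also: enzyme coupled to thioredoxin and thioredoxin reductase with NADPH; 0% = vehicle wells and 100% = reference activator wells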
MsrA inh confirm – bovine MsrA inhibitors, retest, confirmation, biochemical, absorbance, HTS | shares compounds with MsrA inh | purified bovine MsrA, absorbance read-out | inhibition, % at 15.5 µM | hit rate 41% among 2,300 | AID 651822, 2012;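 also: coupled to thioredoxin reductase with NADPH and selenocystamine and DMSO as substrate; 0% = vehicle only and 100% = full effect of reference inhibitor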
An asterisk follows results filed as active; / = no result shown. An excerpt weighted towards active compounds, which were near 1.9% of everything screened. Rule as the data show it, unless noted: active = inhibition above about 4.5%; inactive = the rest.

SMILES	PLCb3 inh	bovine MsrA act	PLC-gamma1 inh	MsrA inh	others
C/C=C(\C)C(=O)N[C@@H](c1ccccc1)[C@@H](O)C(=O)O[C@H]1C[C@@]2(O)[C@@H](OC(=O)c3ccccc3)C3[C@](C)(C(=O)[C@H](OC(C)=O)C(=C1C)C2(C)C)[C@H](O)C[C@H]1OC[C@@]31OC(C)=O (stereo not given in full)	7.5	10.2*	2.6	-0.4	MsrA act confirm=-1.4
Cn1ncnc2c(=O)n(C)c(=O)nc1-2	/	13.8*	/	/	MsrA act confirm=12.5*
O=c1[nH]c(=S)n(-c2cccc(Cl)c2)c(O)c1C=NCCN1CCNCC1	-1.9	0.8	2.6	2.6
O=c1[nH]c(=S)n(-c2ccccc2)c(O)c1C=NCCN1CCNCC1	-9.5	-3.8	0.7	5.4*	MsrA inh confirm=1.8
O=c1[nH]c(O)c(C=Nc2ccc(F)c(Cl)c2)c(=O)[nH]1	-12.9	-3.6	-5.1	2.4
O=C(O)C(Br)Br	-0.6	/	1.0	0.1
COC(=O)C1=C(c2ccc(-c3ccccc3)c(F)c2)C[C@@H]2CC[C@H]1N2C(=O)NCc1cc(C)oc1C(F)(F)F	7.7	-1.6	10.0*	1.3
COC(=O)C1=C(c2ccc(F)cc2OCc2ccccc2)C[C@@H]2CC[C@H]1N2C(=O)NCC1CC1	0.6	8.4*	-0.2	0.9	MsrA act confirm=-0.4
CC(C)(C)NC(=S)N1Cc2ccccc2-n2nncc2C1	2.3	-0.5	12.6*	0.5
CN1CCc2cc3c(c4c2C1Cc1ccccc1-4)OCO3 (stereo not given)	-193.9	47.9*	-126.5	0.8
O=c1[nH]c(=S)n(Cc2ccc(F)cc2)c(O)c1C=NCCCn1ccnc1	-6.2	-5.5	2.1	4.5*
O=c1[nH]c(=O)n(Cc2ccc(F)cc2)c(O)c1C=NCCCn1ccnc1	0.5	-1.7	0.0	1.1
COc1ccccc1-n1c(/C=C/c2ccc(O)cc2)nc2ccccc2c1=O	-78.1	-2.2	-50.8	4.6*
COc1ccc(OC)c(/C=N/OC(=O)Nc2ccc(Cl)cc2)c1	-77.6	-0.4	-46.5	1.9
Clc1cccc(N2Cc3cc(-c4ccccc4)ccc3-n3nncc3C2)c1	-2.7	-4.7	12.1*	0.3
NC(Cc1ccc(O)cc1)C(=O)NN=Cc1ccc(N(CCCl)CCCl)cc1 (stereo not given)	-212.5	-6.4	-162.8	7.7*
CCC(C)C(=O)N[C@@H](c1ccccc1)[C@@H](O)C(=O)O[C@H]1C[C@@]2(O)[C@@H](OC(=O)c3ccccc3)C3[C@](C)(C(=O)[C@H](OC(C)=O)C(=C1C)C2(C)C)[C@@H](O)C[C@H]1OC[C@@]31OC(C)=O (stereo not given in full)	3.1	-1.4	2.7	-0.2
COC(=O)C1=C(c2ccc(OC(F)(F)F)cc2)C[C@@H]2CC[C@H]1N2C(=O)N1CCc2cc(OC)c(OC)cc2C1	-9.6	/	-3.5	-0.8
CCCCNC(=S)N1CCn2cccc2C1c1cccnc1 (stereo not given)	-11.8	-1.6	-4.8	0.9
COC(=O)C1=C(c2ccc(F)cc2OCc2ccccc2)C[C@@H]2CC[C@H]1N2C(=O)NCc1ccccc1	3.0	-8.1	0.2	-0.9
Cc1ccc(C(O)(C(=O)OC(C)C)C(O)c2ccccc2)cc1 (stereo not given)	-1.4	/	2.6	-0.3
COC(=O)C1C(c2ccc(I)cc2)CC2CCC1N2C (stereo not given)	2.5	/	1.1	-1.3
COC(=O)C1C(c2ccccc2)CC2CCC1N2C (stereo not given)	-0.8	/	-0.6	-1.1
CCCCN1C(=O)/C(=C/c2ccc(N(C)C)cc2)C(=O)N(Cc2ccco2)C1=O	-18.0	-4.7	-13.6	5.3*	MsrA inh confirm=5.5*
CCOC(=O)CC[C@@H]1CC[C@]2(CCCN(Cc3ccccn3)C2)O1	-1.0	/	-1.5	/
SMILES	PLCb3 inh	bovine MsrA act	PLC-gamma1 inh	MsrA inh	others
CNC(=S)N1CCn2cccc2C1c1cccnc1 (stereo not given)	-5.4	19.9*	-1.7	1.6	MsrA act confirm=-4.0
CCOC(=O)C1=C(C(=O)OCC)C2(c3ccccc3)c3ccccc3C1(C)N2C (stereo not given)	-99.5	/	-80.8	-0.2
C=CCCC(NC(=O)OCc1ccccc1)P(=O)(Oc1ccccc1)Oc1ccccc1 (stereo not given)	1.3	/	0.5	/
COc1ccc(OC)c(-n2c(O)c(C=Nc3c(C)n(C)n(-c4ccccc4)c3=O)c(=O)[nH]c2=O)c1	-5.9	-4.1	-1.9	4.0
O=c1[nH]sc2cc(F)ccc12	-5.4	11.8*	-0.7	0.4	MsrA act confirm=10.3*
CCC1(C)CN(S(=O)(=O)OCC(Cl)(Cl)Cl)C(=O)N1 (stereo not given)	2.7	-2.5	2.5	-0.3
CCN(CC)c1ccc(/C=C2\C(=O)NC(=O)N(Cc3ccco3)C2=O)cc1	-8.5	-5.5	-1.2	3.7
N#CCC[C@@H]1CC[C@]2(CCCN(Cc3ccncc3)C2)O1	-1.9	/	-1.9	/
CN1C(=O)N(C)C(=O)C2(Sc3ccccc3C2=O)C1=O	-120.2	-2.2	-97.3	58.9*	MsrA inh confirm=0.9
O=C(O)c1ccc(N=Cc2c(O)[nH]c(=O)[nH]c2=O)cc1	-16.6	-3.0	-6.9	4.6*
COc1ccccc1-n1c(O)c(C=Nc2c(C)n(C)n(-c3ccccc3)c2=O)c(=O)[nH]c1=O	-11.0	-4.0	-7.5	5.4*	MsrA inh confirm=4.8*
OCC[n+]1c2ccccc2nc2ccc(N3CCOCC3)cc21	-5.7	21.4*	-3.7	5.8*	MsrA act confirm=10.4*
CCN(CC)c1ccc(/C=C2/C(=O)NC(=O)N(CC3CCCO3)C2=O)cc1 (stereo not given)	-10.2	-7.2	-7.0	5.2*
CC1(C)CN(S(=O)(=O)OCC(Cl)(Cl)Cl)C(=O)N1	6.6	-11.8	9.8*	1.0
O=P(C(c1ccc2c(c1)OCO2)N1CCOCC1)(N1CCOCC1)N1CCOCC1 (stereo not given)	1.8	13.1*	-0.1	-1.4	MsrA act confirm=-3.1
N[C@@H](Cc1ccc(N(CCCl)CCCl)cc1)C(=O)O	-22.2	0.1	-15.6	1.3
Brc1ccccc1	10.6*	0.8	7.9	1.0
S=P(c1ccccc1)(c1ccccc1)c1c[n+](Cc2ccccc2)c2ccccn12	-0.7	/	-1.4	/
CCOC(=O)[C@]12Cc3cc(Cl)ccc3[C@H]1N(C1CCCCC1)C(=O)c1ccccc12	/	-3.3	/	/
COc1ccc(/C=N/N=C(/N)N[N+](=O)[O-])c(OC)c1	3.1	-5.0	-0.8	7.9*	MsrA inh confirm=5.6*
c1ccc(N2[C@@H]3CC[C@H]2c2ccncc2C3)cc1	0.4	/	-0.3	-1.5
O=C1NC(=O)N(CC2CCCO2)C(=O)/C1=C/c1cccs1 (stereo not given)	-2.9	-3.2	-3.1	1.3
O=S1(=O)N(CCN2CC=C(c3c[nH]c4cc(F)ccc34)CC2)c2cccc3c2N1CCC3	-39.6	7.8*	-31.1	-0.6	MsrA act confirm=-1.0

Compound activity as filed in PubChem BioAssay.
